Measured values as given in PubChem BioAssay (NCI).
Compounds without any hit were thinned out: in the full panel of roughly 83,000, 20% have a hit.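 In brief: 96-well plates, 48 h treatment, single concentration, percent growth endpoint.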 Calls of active or inactive are those of the source. Rule for the calls: active = growth percent below 10; inactive = the rest.

Assays:
Assay in all cases: NCI-60 one-dose screen, 48 h (100 = growth as untreated, 0 = no growth, -100 = all killed)
SK-MEL-2 melanoma = details: 10 µM unless noted
EKVX NSCLC = details: 10 µM unless noted
SN12C renal = details: 10 µM unless noted
UO-31 renal = details: 10 µM unless noted
TK-10 renal = details: 10 µM unless noted
ACHN renal = details: 10 µM unless noted
CAKI-1 renal = details: 10 µM unless noted
A498 renal = details: 10 µM unless noted
CCRF-CEM leukemia = details: 10 µM unless noted
MOLT-4 leukemia = details: 10 µM unless noted
SR leukemia = details: 10 µM unless noted
RPMI-8226 leukemia = details: 10 µM unless noted
OVCAR-8 ovarian = details: 10 µM unless noted
OVCAR-5 ovarian = details: 10 µM unless noted
SK-OV-3 ovarian = details: 10 µM unless noted
IGROV1 ovarian = details: 10 µM unless noted
OVCAR-3 ovarian = details: 10 µM unless noted
HS 578T breast = details: 10 µM
NCI/ADR-RES ovarian = details: 10 µM unless noted
OVCAR-4 ovarian = details: 10 µM unless noted

Row | SMILES | growth (SK-MEL-2 melanoma) | growth (EKVX NSCLC) | growth (SN12C renal) | growth (UO-31 renal) | growth (TK-10 renal) | growth (ACHN renal) | growth (CAKI-1 renal) | growth (A498 renal) | growth (CCRF-CEM leukemia) | growth (MOLT-4 leukemia) | growth (SR leukemia) | growth (RPMI-8226 leukemia) | growth (OVCAR-8 ovarian) | growth (OVCAR-5 ovarian) | growth (SK-OV-3 ovarian) | growth (IGROV1 ovarian) | growth (OVCAR-3 ovarian) | growth (HS 578T breast) | growth (NCI/ADR-RES ovarian) | growth (OVCAR-4 ovarian)
1 | CC1C2CCC(C2)C1COCCOCCO (stereo not drawn) | 112% (inactive) | 112% (inactive) | 109% (inactive) | 98.7% (inactive) | 109% (inactive) | 106% (inactive) | 105% (inactive) | 83.7% (inactive) | 112% (inactive) | 97.6% (inactive) | 105% (inactive) | 108% (inactive) | 102% (inactive) | 107% (inactive) | 110% (inactive) | 113% (inactive) | 112% (inactive) | 110% (inactive) | 104% (inactive) | –
2 | N#Cc1nc(-c2cccc(Br)c2)cc(-c2ccc(Nc3nc(N4CCCCC4)nc(N4CCCCC4)n3)cc2)c1N | -10.7% (active) | 5.85% (active) | 16.7% (inactive) | -78.8% (active) | -87.8% (active) | -96.3% (active) | -75.5% (active) | -20% (active) | 11.4% (inactive) | 8.61% (active) | 11.9% (inactive) | -0.0335% (active) | 12.2% (inactive) | – | 87.4% (inactive) | -45.4% (active) | -76.6% (active) | 6.14% (active) | 24.3% (inactive) | -53.8% (active)
3 | CCCC(CCC)NCC(O)c1cc(-c2ccc(C(F)(F)F)cc2)nc(C(F)(F)F)c1 (stereo not drawn) | -66.1% (active) | -9.08% (active) | -78.5% (active) | -44.9% (active) | -63.8% (active) | -60.1% (active) | -28.1% (active) | -31% (active) | -7.92% (active) | -30.6% (active) | -61.4% (active) | -37.7% (active) | -62.8% (active) | -37.9% (active) | 52.3% (inactive) | -22.9% (active) | -83.1% (active) | -45.5% (active) | -53.9% (active) | –
4 | CCN(CC)CCCC(C)Nc1cnc(C(=O)Nc2cc(C)cc3cccnc23)cn1 (stereo not drawn) | 104% (inactive) | 77.8% (inactive) | 77.9% (inactive) | 63.3% (inactive) | 86.9% (inactive) | 77.9% (inactive) | 93.4% (inactive) | 70.3% (inactive) | 54.2% (inactive) | 46.5% (inactive) | 81.9% (inactive) | 78% (inactive) | – | 97.6% (inactive) | 104% (inactive) | 68.7% (inactive) | 20.5% (inactive) | 79.9% (inactive) | 92.7% (inactive) | 58.8% (inactive)
5 | Cc1nn(-c2ccc(Cl)cc2)c(=O)n1CCN1CCOCC1 | 61.1% (inactive) | 75.5% (inactive) | 89.6% (inactive) | 66% (inactive) | 64.4% (inactive) | 38.7% (inactive) | 72.4% (inactive) | 105% (inactive) | 63.2% (inactive) | 90.9% (inactive) | 95.3% (inactive) | 83.1% (inactive) | 116% (inactive) | 92.4% (inactive) | 42.8% (inactive) | – | 79.2% (inactive) | 42.7% (inactive) | 75.9% (inactive) | 93.4% (inactive)
6 | CN(C)c1ccc(Nc2c3ccccc3nc3ccccc23)cc1 | 40.1% (inactive) | 19.1% (inactive) | 16.4% (inactive) | -31% (active) | 34.1% (inactive) | -18.8% (active) | -13.5% (active) | 14.2% (inactive) | 19.9% (inactive) | 6.01% (active) | -8.36% (active) | 17.2% (inactive) | 23.5% (inactive) | 43.7% (inactive) | 22% (inactive) | – | -11.7% (active) | 25.2% (inactive) | 12.5% (inactive) | 1.57% (active)
7 | FC(F)(F)c1ccc(/C=N/Nc2nnc3n2N=C(c2ccc(Cl)cc2)CS3)cc1 | 84.2% (inactive) | 66.3% (inactive) | 57.8% (inactive) | 39.7% (inactive) | 53.1% (inactive) | 28.4% (inactive) | 63.5% (inactive) | 69.9% (inactive) | 99.4% (inactive) | 79.5% (inactive) | 79.7% (inactive) | 85.1% (inactive) | – | 92.7% (inactive) | 40.8% (inactive) | 49.2% (inactive) | 46.7% (inactive) | 8.3% (active) | 47.4% (inactive) | 17.4% (inactive)
8 | O=C(CCCCCCc1nc2ccc(Br)cc2[nH]1)NO | -5.43% (active) | 28.6% (inactive) | 1.73% (active) | -17.9% (active) | -13.9% (active) | -36.2% (active) | -41.5% (active) | 9.4% (active) | 9.8% (active) | 7.38% (active) | – | -4.38% (active) | 4.11% (active) | 8.25% (active) | -41.8% (active) | -9.43% (active) | -2.31% (active) | 32.6% (inactive) | -31.3% (active) | 24% (inactive)
9 | CC1(C)C2CCC(O)(C(=O)O)C1C2 (stereo not drawn) | 106% (inactive) | 103% (inactive) | 104% (inactive) | 81.9% (inactive) | 120% (inactive) | 111% (inactive) | 94% (inactive) | 109% (inactive) | 112% (inactive) | 115% (inactive) | – | 114% (inactive) | 112% (inactive) | 112% (inactive) | 103% (inactive) | 95.8% (inactive) | 118% (inactive) | 115% (inactive) | 116% (inactive) | 99.2% (inactive)
10 | CN1CCN(Cc2ccc(NC(=O)c3cncc(C#Cc4cnc5cccnn45)c3)cc2C(F)(F)F)CC1 | -58.6% (active) | -39.1% (active) | 3.05% (active) | 0.419% (active) | -4.27% (active) | 5.04% (active) | 5.93% (active) | -33.1% (active) | 5.9% (active) | – | 5.44% (active) | -20.1% (active) | 5.17% (active) | 12.7% (inactive) | 7.64% (active) | 5.12% (active) | 1.49% (active) | -17.3% (active) | 18.3% (inactive) | -21.7% (active)
11 | COc1ccc(CCN2COc3c([C@@H](C)CCC=C(C)C)ccc(C)c3C2)cc1OC | 89.4% (inactive) | 63.2% (inactive) | 52.8% (inactive) | 41.4% (inactive) | 76.9% (inactive) | 70% (inactive) | 68.7% (inactive) | 66.2% (inactive) | 62.6% (inactive) | 48.3% (inactive) | – | 28.5% (inactive) | 72.1% (inactive) | 83% (inactive) | 82.6% (inactive) | 68.3% (inactive) | 30.2% (inactive) | 76.9% (inactive) | 44.6% (inactive) | 39.7% (inactive)
12 | COc1ccc(/C(=C\c2ccc3c(c2)OCO3)C(=O)Nc2nc3ccc(F)cc3s2)cc1OC | 95.7% (inactive) | 103% (inactive) | 115% (inactive) | 68.5% (inactive) | 119% (inactive) | 97.5% (inactive) | 86.5% (inactive) | 98.3% (inactive) | – | 94.4% (inactive) | 92.5% (inactive) | 102% (inactive) | 110% (inactive) | 104% (inactive) | 100% (inactive) | 95.8% (inactive) | 90.7% (inactive) | 104% (inactive) | 123% (inactive) | 93.8% (inactive)
